Compounds without any hit were thinned out: in the full panel of roughly 83,000, 20% have a hit.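 The test compound was applied at a single concentration to cells in 96-well plates for 48 hours, and percent growth was recorded.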 Unmarked numbers belong to inactive results. The source made the active and inactive calls. The calls were made as follows: active = growth percent below 10; inactive = the rest.
tested on: MDA-MB-468 breast; assay: NCI-60 one-dose screen, 48 h (100 = growth as untreated, 0 = no growth, -100 = all killed); conditions: 10 µM unless noted

Row | Structure (SMILES) | growth
1 | COc1cc(/C=C/c2cc(/C=C/c3ccc(O)c(OC)c3)n(C(=O)Nc3ccc(F)c(Cl)c3)n2)ccc1O | -27.6% (active)
2 | COc1cccc(C2C(C#N)=C(N)Oc3cc4c(cc32)OCO4)c1 (stereo not given) | 2.26% (active)
3 | C#CCn1c(-c2cc(OC)c(OC)cc2Br)nc(-c2ccccc2)c1-c1ccccc1 | 5.05% (active)
4 | COc1ccc(C2C=C(c3ccc(Cl)c(Cl)c3)N=C3SC(C)=CN32)cc1OC (stereo not given) | 53.1%
5 | O=C1Cc2cc(CCN3CCN(c4nsc5ccccc45)CC3)c(Cl)cc2N1 | 49.1%

Source: PubChem BioAssay (NCI)
